# Screens as filed in PubChem BioAssay.
# Only some compounds are listed: those with a hit (about 3% of all), similar ones and a draw of the others.
# SENP7 inh: blocks the human protease SENP7 | AID 434973 | actives 1.5% (n = 330,000) | inhibition, % at 5 µM | recombinant SENP7, Z-RLRGG-aminoluciferin luminescence, 40 min;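 active = inhibition above about 50% at the single test dose, limit read from the data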;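 note: plate controls were DMSO with enzyme for no effect and no enzyme buffer wells for full effect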
# Target sequence (Q9BQF6 706-1050 limits assumed): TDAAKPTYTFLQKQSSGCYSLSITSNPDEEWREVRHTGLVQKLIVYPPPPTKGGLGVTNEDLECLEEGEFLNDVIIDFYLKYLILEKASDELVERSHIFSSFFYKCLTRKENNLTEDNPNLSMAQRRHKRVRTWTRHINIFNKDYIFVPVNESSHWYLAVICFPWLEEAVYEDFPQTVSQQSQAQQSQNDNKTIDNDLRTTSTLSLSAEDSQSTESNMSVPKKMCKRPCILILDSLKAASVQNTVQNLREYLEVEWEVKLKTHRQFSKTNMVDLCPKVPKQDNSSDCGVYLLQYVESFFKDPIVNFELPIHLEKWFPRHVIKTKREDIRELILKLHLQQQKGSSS
# SENP6 inh: SENP6 protease inhibition | Q9GZR1 | Recombinant SENP6 catalytic domain, aminoluciferin luminescence | inhibition, % at 10 µM | actives 1.8% (n = 330,000) | AID 2599;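 active = inhibition above about 50% at the single tested dose, limit read from the data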;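 note: plate controls were DMSO wells with enzyme for no effect and DMSO wells lacking enzyme for full effect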
# SENP8 block-1: SENP8 protease inhibition; Q96LD8; purified SENP8, Z-RLRGG-aminoluciferin cleavage, luminescence; inhibition, % at 10 µM; actives 1.2% (n = 330,000); AID 2540; in the data active = inhibition above about 50%
# Target sequence (Q96LD8 whole entry, looked up): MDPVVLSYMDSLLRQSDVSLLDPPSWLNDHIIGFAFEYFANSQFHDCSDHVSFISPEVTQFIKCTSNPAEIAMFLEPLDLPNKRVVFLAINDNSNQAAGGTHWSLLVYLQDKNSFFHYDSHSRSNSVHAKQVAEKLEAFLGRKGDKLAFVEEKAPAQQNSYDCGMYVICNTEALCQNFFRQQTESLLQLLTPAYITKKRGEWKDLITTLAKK
# TRAIL sens C8: sensitizes caspase-8 expressing cells to TRAIL. AID 624354. inhibition (viability loss, TRAIL sensitization), % at 10 µM. NB7+C8 cells + TRAIL, ATPlite viability luminescence. actives 1% (n = 360,000);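 active = compounds causing at least 50% loss of cell viability in the single-dose screen, relative to plate controls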
# SENP8 block-2: inhibitors of human SENP8 protease; recombinant SENP8, Nedd8 substrate fluorescence; inhibition, % at 20 µM; actives 0.64% (n = 360,000); Q96LD8; AID 602440; in the data active = inhibition mostly above about 40%, no sharp cut-off; inactive = mostly below about 27%
# PPC-1+TRAIL kill: kills PPC-1 cancer cells in the presence of TRAIL; actives 0.41% (n = 220,000); PPC-1 cells + TRAIL, ATPLite viability luminescence; cell killing (% activity), % at 4 µM or 5 µM;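 active = cell killing above 50% in the first pass at 4 µM, then a duplicate retest at 5 µM averaging 50% or more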;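 note: plate controls were cells with TRAIL plus DMSO for no effect and medium-only wells lacking cells for full effect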
# Starred values were filed as active, the others as inactive; i = inactive; x = no result shown; ! = not confirmed by another sample.
SMILES,SENP7 inh,SENP6 inh,SENP8 block-1,TRAIL sens C8,SENP8 block-2,PPC-1+TRAIL kill
Cc1ccc(SCCOCCN2CCc3ccccc3C2)cc1,0.6,2.2,6.0,6.8,13.9,27.2
CSc1ccccc1-c1nnc(-c2ccc(C)cc2)o1,31.4,47.8,26.0,61.7*,-165.2,46.8
O=C(c1ccco1)N1CCCC(c2nc3c(nnn3Cc3c(Cl)cccc3Cl)c(=O)[nH]2)C1 (centres undefined),7.3,-16.3,-1.7,4.7,12.4,x
CC1CCc2c(sc(NC(=O)c3ccc(N4C(=O)CCC4=O)cc3)c2C(N)=O)C1 (centres undefined),2.9,2.3,-3.6,18.1,i,x
N/C(=N\OC(=O)c1cccc(Br)c1)c1ccccn1,98.4*,96.0*,86.5*,76.9*,2.9,x
CCOC(=O)C1(Cc2ccccc2)C(=O)N(CCCN(C)C)c2ccccc21 (centres undefined),-10.3,-11.4,-21.7,-4.7,28.9,x
COc1ccc(C=NNc2ccc(S(=O)(=O)Nc3ccccc3C(=O)O)cc2[N+](=O)[O-])c(OC)c1,0.4,17.1,11.8,-2.0,44.3*,x
Cc1cc(C2=NNC(=NC3CC3)SC2)c(C)n1-c1ccccc1,x,x,x,79.2*,-28.3,6.2
COc1ccnc(-n2cccc2/C=N/O)c1C#N,-0.2,-19.9,0.3,2.6,4.6,-20.3
Cc1ccccc1NC1=C/C(=N\S(=O)(=O)c2ccc(C(=O)O)cc2)c2ccccc2C1=O,68.6*,93.7*,95.1*,33.7,87.8*,x
COc1cc(NC(=O)Nc2cccc(Cl)c2)c(C(=O)O)cc1OC,-3.5,-19.5,-2.4,16.5,i,0.3
O=C(Nc1ccccc1C(=O)Nc1ccc(Br)cn1)c1ccccc1Cl,0.1,-6.9,-4.9,-5.1,-11.1,x
COCC(=O)OC1CCn2c1nc1c2C(=O)C(C)=C(NC(C)=O)C1=O (centres undefined),x,x,x,69.2*,96.2*,x
CCCNC(=O)C1(C)CCN(C(=O)c2cccc(C(F)(F)F)c2)C1 (centres undefined),x,x,x,-12.9,4.1,x
Nc1ccc2cc3[nH]c4cc(N)ccc4c3nc2c1,x,x,x,63.1*,-484.0,x
CCOC(=O)c1cccc(NC(=O)/C=C/c2ccc([N+](=O)[O-])cc2)c1,3.4,-10.6,0.3,76.2*,17.4,6.6
CCOc1cc(CNCc2cccnc2)cc(Br)c1OCC(N)=O,-4.8,-1.6,3.2,-7.7,10.3,x
O=C(COC(=O)c1cc(-c2ccccc2)nc2ccccc12)Nc1ccc2c(c1)OCO2,0.1,-2.6,-3.0,-0.6,-6.8,18.6
Cc1ccc(/C(N)=N/OC(=O)c2cccc(Cn3cc(C(F)(F)F)ccc3=O)c2)cc1,4.8,-2.6,9.6,80.7*,12.6,3.5
Cc1nc(N)nc(N)c1-c1ccc([N+](=O)[O-])cc1,x,x,x,74.7*,12.8,x
O=C(Nc1ccccc1Cl)c1c(F)c(F)c(F)c(F)c1F,-6.0,0.5,-8.8,19.2,1.5,x
CSc1ccc(CNC(=O)Cc2ccc(NC(=O)C3=C(C)OCCS3)cc2)cc1,-0.9,-15.0,-10.8,58.8*,11.2,x
CCOC(=O)/C(=C\c1cccnc1)C(=O)c1cc(C(C)=O)c(Nc2ccccc2)s1,-8.8,-21.5,-5.5,94.3*,-128.4,12.0
CN(Cc1cnc2nc(N)nc(N)c2n1)c1ccc(C(=O)N[C@@H](CCC(=O)O)C(=O)O)cc1,6.3,-8.1,1.3,84.6*!,-375.0,x
O=c1cc(CSc2nnc(Nc3ccccc3)s2)nc2sccn12,-9.3,-8.5,-9.9,-8.1,-4.4,5.3
SMILES,SENP7 inh,SENP6 inh,SENP8 block-1,TRAIL sens C8,SENP8 block-2,PPC-1+TRAIL kill
Nc1[nH]ncc1N=Nc1ccc(Cl)cc1,-1.9,-43.3,-19.8,-6.9,47.9*,15.0
Cc1cc(=O)c2c(o1)C(=O)c1occc1C2=O,x,x,x,-6.0,75.3*,x
CCOC(=O)C1=CCN(S(=O)(=O)c2ccccc2Cl)C1c1cccc(Br)c1 (centres undefined),x,x,x,-1.0,4.8,x
Nc1cccc(C(=O)OCC(=O)c2ccccc2)c1,70.2*,67.6*,54.6*,-2.4,9.9,-14.5
CCN(CC)c1ccc(NC2=C(Cl)C(=O)c3ccccc3C2=O)cc1,x,x,x,44.8,50.0*,43.2
Cc1ccc(N2CC(C(=O)N3CCN(c4ccccn4)CC3)CC2=O)cc1 (centres undefined),x,x,x,3.5,-14.6,x
Cc1nn(-c2ccccc2)c(Cl)c1C(=O)N1CCN(c2ncnc3c2cnn3-c2ccccc2)CC1,-5.7,-15.3,-10.0,73.1*,6.0,32.0
COc1ccc(/C=C/C(=O)OCC(=O)c2cc(C)ccc2C)cc1,x,x,x,7.4,15.5,x
CCCCCCOC(=O)Nc1ccc(S(=O)(=O)Nc2cccc([N+](=O)[O-])c2)cc1,-7.9,51.6*,-6.7,-14.7,5.0,3.0
Cc1ccc(S(=O)(=O)NN/C(=N/S(=O)(=O)c2ccccc2)c2ccccc2)cc1,-2.6,-10.9,-10.7,-10.4,2.0,27.9
O=C(COC(=O)c1ccccc1C(=O)c1ccc(Cl)c([N+](=O)[O-])c1)NC1CC1,-15.7,4.1,-1.5,92.9*,22.5,9.1
CCCCC[C@@H]1C=C(C(=O)O)[C@H](c2ccc(OC)c(OC)c2)N1S(=O)(=O)c1ccc(C)cc1,-7.9,-6.7,-4.9,-1.3,-13.4,x
COc1ccccc1/C=C/C1(C(=O)NC2CCCC2)CC(=O)N1c1ccc(F)cc1 (centres undefined),3.0,20.0,1.8,92.4*,38.7,7.0
CCOC(=O)[C@@H]1[C@H]2COc3ccc(Br)cc3[C@H]2N2C(=O)N(c3ccc(F)cc3)C(=O)[C@@]12C,6.5,-13.5,-5.4,0.8,9.7,x
C[N+](C)(C)CCN1C(=O)c2ccccc2C1=O,x,x,x,-14.7,-2.3,x
COC1=C(N)C(=O)c2nc(C)ccc2C1=O,x,x,x,91.0*,98.6*,x
CCCCCCCCCCCCCCCC[n+]1ccccc1,x,x,x,94.7*,13.0,x
O=C(Nc1nnc(/N=C/c2ccco2)s1)c1ccc(F)cc1,-4.5,-2.7,-5.5,49.7*,-3.7,-1.2
Oc1ccc(-c2nccs2)cc1,x,x,x,1.0,-314.3,x
CC(C)Nc1ncnc2c1cnn2-c1ccc(Cl)cc1,17.5,25.4,14.7,56.9*,-1.4,36.7
CN(c1ccc(-c2csc(NC(=O)CCCc3nc4ccccc4c(=O)[nH]3)n2)cc1)S(C)(=O)=O,x,x,x,6.6,-174.0,x
Nc1n[nH]c(N)c1N=Nc1cccc(C(F)(F)F)c1,-0.9,0.8,-17.6,7.2,44.1*,x
Nc1ccc2oc(-c3ccccn3)nc2c1,2.0,-6.4,-4.6,31.2,-68.9,34.4
CC(=O)Nc1ccc(Nc2nc(-c3sc(NC(C)=O)nc3C)cs2)cc1,5.3,-16.2,-0.2,12.6,-318.6,x
CCNC1=C(Cl)C(=O)c2ccccc2C1=O,30.0,41.3,15.3,2.6,93.5*,6.6
COc1cccc(C(C)N(C)Cc2nc(-c3ccoc3)oc2C)c1 (centres undefined),3.5,-10.1,3.6,-6.3,5.1,x
